Test results taken from PubChem BioAssay (NCI).
Compounds without any hit were thinned out: in the full panel of roughly 83,000, 20% have a hit.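 Activity criterion: percent growth below 10, measured after cells in 96-well plates were exposed to a single compound concentration for 48 hours.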 The source made the active and inactive calls.

Assays:
Assay in all cases: NCI-60 one-dose screen, 48 h (100 = growth as untreated, 0 = no growth, -100 = all killed)
Settings in all cases: 10 µM unless noted
[1] = system: NCI-H23 lung
[2] = system: NCI-H226 lung
[3] = system: NCI-H322M lung
[4] = system: HOP-62 NSCLC
[5] = system: NCI-H460 lung
[6] = system: HOP-92 NSCLC
[7] = system: NCI-H522 lung
[8] = system: A549/ATCC NSCLC
[9] = system: 786-0 renal
[10] = system: COLO 205 colon
[11] = system: DU-145 prostate
[12] = system: K-562 leukemia
[13] = system: MALME-3M melanoma
[14] = system: MDA-MB-231 breast
[15] = system: RXF 393 renal
[16] = system: SF-268 CNS
[17] = system: SF-295 CNS
[18] = system: SF-539 CNS
[19] = system: UACC-257 melanoma
[20] = system: M14 melanoma

Measured: growth

COc1ccc(CN2CCc3c(Sc4ccccc4)nc(N)nc3C2=O)c(OC)c1
active: [6] -11.4%
inactive: [1] 49% | [2] 67.6% | [3] 67.9% | [4] 86.2% | [5] 64.6% | [7] 21.3% | [8] 60.5% | [9] 62.4% | [10] 80.2% | [11] 77.4% | [12] 48.3% | [13] 38.9% | [14] 69% | [15] 44.4% | [16] 67.3% | [17] 69.6% | [18] 66.5% | [19] 50.5% | [20] 61.7%

Brc1cccc(-c2cc(-c3ccc4c(c3)OCCCO4)[nH]n2)c1
inactive: [1] 66.2% [25 µM] | [2] 72% [25 µM] | [3] 68% [25 µM] | [4] 53% [25 µM] | [5] 16% [25 µM] | [6] 56.8% [25 µM] | [8] 44.4% [25 µM] | [9] 85.2% [25 µM] | [10] 36.3% [25 µM] | [11] 69.3% [25 µM] | [12] 17.4% [25 µM] | [13] 52.9% [25 µM] | [14] 49.4% [25 µM] | [15] 82.4% [25 µM] | [16] 68.8% [25 µM] | [17] 62.3% [25 µM] | [18] 77.1% [25 µM] | [19] 96.7% [25 µM] | [20] 49.6% [25 µM]
active: [7] 2.15% [25 µM]

COc1ccc(-c2nc(/C=C3/C(=O)Nc4ccc(F)cc43)c3ccccn23)cc1
inactive: [1] 97.8% | [2] 114% | [3] 126% | [4] 108% | [5] 94.8% | [6] 92.3% | [7] 104% | [8] 99.4% | [9] 98.8% | [10] 97.3% | [11] 102% | [12] 87.2% | [13] 130% | [14] 89.2% | [15] 112% | [16] 107% | [17] 140% | [18] 117% | [19] 102% | [20] 106%

Brc1cccc(-c2cc(-c3ccc4nccnc4c3)[nH]n2)c1
active: [5] 4.81% [25 µM] | [7] -5.69% [25 µM] | [10] -24.7% [25 µM] | [15] -12.8% [25 µM] | [17] 7.1% [25 µM] | [18] -35.2% [25 µM]
inactive: [1] 46.5% [25 µM] | [2] 22.4% [25 µM] | [3] 50.5% [25 µM] | [4] 30.1% [25 µM] | [6] 55.5% [25 µM] | [8] 31.2% [25 µM] | [9] 35.1% [25 µM] | [11] 17.7% [25 µM] | [12] 11.9% [25 µM] | [13] 59.2% [25 µM] | [14] 28.3% [25 µM] | [16] 41.1% [25 µM] | [19] 91.2% [25 µM] | [20] 23.5% [25 µM]

ClC(Cl)c1nc(-c2ccccc2)nc2cc(-c3ccccc3)nn12
inactive: [1] 51.5% | [2] 89.9% | [3] 96.6% | [4] 44.4% | [5] 74.9% | [6] 62.8% | [7] 97.1% | [8] 46.1% | [9] 80.1% | [10] 59.5% | [11] 32.4% | [12] 36.9% | [13] 93% | [14] 60% | [15] 19.8% | [16] 57.2% | [17] 97.7% | [18] 79% | [19] 102% | [20] 98.7%

COc1ccc(S(=O)(=O)n2ccc(-c3ccc4c(c3)CCC(C)(C)O4)n2)cc1OC
inactive: [1] 56.1% | [2] 59% | [3] 89.5% | [4] 112% | [5] 69.6% | [6] 58.3% | [7] 65.8% | [8] 67.1% | [9] 79.4% | [10] 87.1% | [11] 82.6% | [12] 53% | [13] 114% | [14] 82.5% | [15] 75.1% | [16] 85.3% | [17] 63% | [18] 97.1% | [19] 57.1% | [20] 81.9%

O=C(Nc1ccc(NCCN2CCOCC2)nc1)c1ccc([N+](=O)[O-])cc1
inactive: [1] 100% | [2] 109% | [3] 107% | [4] 103% | [5] 110% | [6] 103% | [7] 95.2% | [8] 98.3% | [9] 104% | [10] 110% | [11] 106% | [12] 103% | [13] 105% | [14] 103% | [15] 124% | [16] 103% | [17] 91.3% | [18] 95.6% | [19] 93.1% | [20] 105%

CN(C)CCCC(C#N)c1ccccc1 (stereo unspecified)
inactive: [1] 103% | [2] 107% | [3] 115% | [4] 103% | [5] 116% | [6] 105% | [7] 119% | [8] 105% | [9] 97.9% | [10] 119% | [11] 122% | [12] 99.1% | [13] 131% | [14] 112% | [15] 115% | [16] 114% | [17] 110% | [19] 104% | [20] 104%

Cc1cc(C(C)(C)C)ccc1S
inactive: [1] 108% | [2] 96.3% | [3] 95.9% | [4] 96.2% | [5] 114% | [6] 86.3% | [7] 85.8% | [8] 111% | [9] 99.9% | [10] 116% | [11] 116% | [12] 99.8% | [13] 113% | [14] 115% | [15] 103% | [16] 102% | [17] 102% | [19] 108% | [20] 112%

COc1cc2c(=O)n(C3CCCCCC3)c3c4cc[nH]c4ncc3c2cc1OC
inactive: [1] 77.1% | [2] 43.9% | [3] 89.2% | [4] 59% | [5] 72.4% | [6] 59.1% | [7] 65.4% | [8] 79.7% | [9] 90.2% | [10] 79.9% | [11] 78% | [12] 16% | [13] 113% | [14] 75.5% | [15] 37.7% | [16] 65.6% | [17] 69.7% | [18] 17.1% | [19] 109% | [20] 92.6%

COc1cccc(CC(C)=C(c2ccc(OCCN3CCCCC3)cc2)c2ccc(OCCN3CCCCC3)cc2)c1
active: [3] 0.584% | [5] -73.3% | [6] -4.48% | [7] -75% | [8] 2.38% | [9] -83.7% | [10] -81.2% | [12] -37.3% | [13] -88.5% | [14] -76.8% | [15] -85.5% | [16] -18.9% | [17] -62% | [18] -96.1% | [19] -69.3% | [20] -64.8%
inactive: [1] 58% | [2] 79.8% | [4] 31.1% | [11] 17.8%

O=C(Nc1ccc2c(c1)OCO2)C(=O)c1c[nH]c2cc(F)ccc12
inactive: [1] 79.6% | [2] 73% | [3] 65.3% | [4] 54.4% | [5] 41.3% | [6] 42.2% | [7] 61.2% | [8] 48.9% | [9] 57.7% | [10] 83.1% | [11] 34.5% | [12] 26.4% | [13] 73% | [14] 25.6% | [15] 75.4% | [16] 47.6% | [17] 24.2% | [18] 56.1% | [19] 64.4% | [20] 29.9%

CC(C)OC(=O)N1CCOCC1
inactive: [1] 98.1% | [2] 101% | [3] 106% | [4] 98.9% | [5] 107% | [6] 92.2% | [7] 95.9% | [8] 103% | [9] 104% | [10] 101% | [11] 104% | [12] 123% | [13] 94.7% | [14] 90.8% | [15] 116% | [16] 99.7% | [17] 113% | [19] 97.1% | [20] 103%

COc1ccc(/C=C2\CN(Cc3cn(CCNc4ccnc5cc(Cl)ccc45)nn3)C/C(=C\c3ccc(OC)c(OC)c3)C2=O)cc1OC
active: [4] -7.73% | [5] -28.5% | [6] -16.1% | [7] -67.8% | [11] 0.0798% | [12] 2.21% | [13] -27.7% | [14] -0.28% | [15] -52.1% | [16] 9.6% | [18] -12.5% | [19] 5.32% | [20] 3.7%
inactive: [1] 48% | [2] 17% | [3] 44.7% | [8] 22.7% | [9] 15.9% | [10] 10.1%
